Compounds with a hit are over-represented: about 4.7% of the library has one in this group of screens.
TRHR ag: TRH receptor (human) agonism; 360,000 tested, 0.18% active; activation, % at 2 µM; TRHR cells, calcium flux fluo-8, FDSS agonist mode; AID 493084
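In this calcium-flux screen, cells bearing human TRHR are dye-loaded with fluo-8, baselined for 10 cycles, then exposed to library compounds; positive kinetic calcium responses during the agonist phase mark hits, with TRH as control.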
D1 agonist: agonists of human D1 dopamine receptor; P21728; HEK293 T-REx D1 cells, calcium flux, agonist mode; activation, % at 2 µM; 360,000 tested, 1% active; AID 504660
Target sequence (P21728 whole entry, looked up): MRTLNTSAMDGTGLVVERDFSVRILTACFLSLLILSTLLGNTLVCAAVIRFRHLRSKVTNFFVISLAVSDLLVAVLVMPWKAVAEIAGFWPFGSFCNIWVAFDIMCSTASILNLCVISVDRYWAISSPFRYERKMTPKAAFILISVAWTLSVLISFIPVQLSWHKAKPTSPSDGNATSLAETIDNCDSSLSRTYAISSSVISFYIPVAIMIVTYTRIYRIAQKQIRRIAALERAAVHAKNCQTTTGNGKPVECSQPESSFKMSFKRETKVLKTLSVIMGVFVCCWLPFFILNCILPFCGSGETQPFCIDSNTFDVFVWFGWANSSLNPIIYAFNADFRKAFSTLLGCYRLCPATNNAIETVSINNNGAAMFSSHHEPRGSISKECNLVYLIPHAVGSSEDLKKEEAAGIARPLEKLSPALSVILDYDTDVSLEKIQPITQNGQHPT
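Inducible HEK293 T-REx D1 cells, force-coupled to calcium signalling, were plated at 4000 cells/well with tetracycline and held overnight at 30 C. After no-wash calcium dye loading, compound-evoked calcium rise over 180 s flagged agonists.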
D1 PAM: potentiators of human D1 dopamine receptor; 360,000 tested, 0.036% active; HEK293 TREx D1 cells, calcium flux, dopamine EC20 potentiation; P21728; potentiation, % at 10 µM; in the data active = potentiation above about 30%
D1 antag: blocks dopamine activation of the human D1 receptor. P21728. HEK293 TREx D1 cells, calcium flux, dopamine EC80; active compounds read low. activity change, negative = inhibition, % at 10 µM. 360,000 tested, 3.2% active. AID 504652; in the data active = activity change below about -30%
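Antagonism measured as reduced calcium response to an EC80 dopamine addition following 180 s compound pre-read; cells were inducible HEK293 Trex D1 plated overnight at 30 C, read kinetically at 1 cycle/sec.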
TRHR PAM: TRH receptor (human) allosteric enhancement | 360,000 tested, 0.66% active | P34981 | TRHR cells, fluo-8 calcium fluorescence, EC20 TRH enhancement | enhancement, % at 2 µM; in the data active = enhancement above about 30%
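Enhancer read-out: after compound pinning and an initial kinetic agonist-mode read, an EC20 of TRH (10 nM final) was injected and fluo-8 calcium signal (Ex 480/Em 530) followed at 1 s/cycle for 100 cycles in TRHR-expressing cells.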
Large screens that a line does not name were inactive; ! = not active in a repeat. Cut-off read from the data, not from the text of the source, unless noted: active = activation above about 30%; inactive = the rest.

O=C(Nc1cccnc1)C1=NN(C2CCS(=O)(=O)C2)C(=O)CC1 (stereo not drawn)	TRHR PAM 39
CC1=C(C(=O)OCC(C)C)C(c2ccccc2Cl)NC(=O)N1C (stereo not drawn)	none (no result: D1 PAM)
O=C(COc1ccccc1)Nc1nnc(SCc2cc(=O)n3cc(Cl)ccc3n2)s1	none
Cc1ccc(C)c(NC(=O)CCCN2C(=O)COc3ccc(C)cc32)c1	none
COc1ccc(OCC(=O)Nc2ccc(N3CCN(C(=O)c4ccccc4)CC3)c(Cl)c2)cc1	none
CCC(=O)c1ccc(OCC(=O)OCC(=O)NCCC2=CCCCC2)cc1	D1 antag -31
Cc1cccc(NC(=O)CCC(=O)N/N=C/c2ccco2)c1C	TRHR PAM 33.5
N/C(=N\OC(=O)COc1ccc2ccccc2c1)c1ccccn1	D1 antag -52.8
O=C(CN1CCN(Cc2ccc(F)cc2)CC1)Nc1nc2ccccc2s1	D1 antag -30
CC(=O)Nc1ccccc1-c1nc2ccccc2n(CC(=O)c2ccc(C)c(C)c2)c1=O	none
CCCOC(=O)c1ccc(NC(=O)C2CC(=O)N(c3ccc(C)cc3)C2)cc1 (stereo not drawn)	none
COc1ccc(OC)c(CNS(=O)(=O)c2ccc(-c3cc(C(F)(F)F)on3)s2)c1	none
O=C(O)c1cc(=O)c2cccc(O)c2[nH]1	none
COc1ccc(NC(=O)CCCN2C(=O)COc3ccc(C)cc32)cc1OC	D1 antag -46
CCCCOc1ccc(/C(O)=C2/C(=O)C(=O)N(Cc3cccnc3)C2c2ccncc2)c(C)c1 (stereo not drawn)	D1 antag -56.3
C=CCc1ccccc1OCCNCCCOC	D1 antag -46
Cc1ccc(-n2c(C)n[nH]c2=S)cc1	none
Cc1ccc2occ(CC(=O)N(Cc3ccc(N(C)C)cc3)C3CCS(=O)(=O)C3)c2c1 (stereo not drawn)	D1 antag -43
O=C(Cc1ccc(Br)cc1)Nc1cccc(-c2cn3c(n2)SCC3)c1	D1 antag -41
CC(C(=O)Oc1ccc2c(c1)OCO2)N1C(=O)c2ccccc2C1=O (stereo not drawn)	D1 antag -40
COc1ccc(Cn2c(=O)c3oc4ccccc4c3n(CC(=O)Nc3c(C)cccc3C)c2=O)cc1	none
COc1ccc(C(CNC(=O)c2ccc(-c3cccc(C(F)(F)F)c3)o2)N2CCOCC2)cc1 (stereo not drawn)	D1 agonist 34
COC(=O)c1ccccc1S(=O)(=O)N1CCC(C(=O)NC2CCCCC2C)CC1 (stereo not drawn)	none
COc1ccccc1N1CCN(C2CCCN(Cc3cccc(O)c3)C2)CC1 (stereo not drawn)	D1 antag -50
Cc1ccc(-n2c(=O)c3ccc(C(=O)NCc4ccco4)cc3n(Cc3ccccc3Cl)c2=O)cc1	none
Cc1ccc2c(c1)C(c1ccc(F)cc1)N(C(=O)c1cccc(C(F)(F)F)c1)CC(=O)N2 (stereo not drawn)	none
CN1CCN(C(c2ccccc2Cl)c2sc3nc(-c4ccco4)nn3c2O)CC1 (stereo not drawn)	none (no result: D1 antag)
Cc1nc(C)c(C(=O)Nc2cccc(F)c2)s1	none
COc1ccc(N2CCN(C(=O)c3ccccc3)CC2)c([N+](=O)[O-])c1	none
O=C(Nc1ccc(Cl)cc1)N1CCC(c2ccccc2)C1 (stereo not drawn)	D1 antag -33!
CCOc1ccc(C2OC(=O)Cc3cc(OC)c(OC)cc32)cc1 (stereo not drawn)	D1 antag -31
COc1cccc(N2CCN(C(=O)Cn3cnc4onc(-c5ccc(F)cc5)c4c3=O)CC2)c1	none
Cc1ccc(C2CCN(C(=O)Nc3ccccc3)C2)cc1 (stereo not drawn)	none
O=C1c2ccccc2C(Nc2cccnc2)N1Cc1ccccc1Cl (stereo not drawn)	TRHR PAM 33
Cc1csc2c(N3CCN(C(=S)Nc4ccc(F)cc4F)CC3)ncnc12	D1 agonist 40, D1 antag -42
O=C(Nc1cccc(C(F)(F)F)c1)c1cnn(-c2cccc(F)c2)c1C1CCNCC1	none
COc1cc(OC)c(OC)cc1CNC1CCCCCC1	none
COc1ccc(-c2cn3cccnc3n2)cc1NC(=O)c1c(F)cccc1F	D1 antag -35
CCCN(CCC)C(=O)c1ccc2c(c1)N(CC)C(=O)c1ccccc1S2(=O)=O	none
Nc1ccc2nc3c(=O)n(C4CCCCC4)c(=O)[nH]c3nc2c1	TRHR ag 128, D1 agonist 276
Cc1nn(Cc2ccccc2)c(C)c1CCC(=O)O	D1 antag -83
Cc1cc(C(=O)Cn2nnc3ccccc3c2=O)c(C)n1Cc1cccs1	TRHR PAM 32
CC(=O)Nc1sc(C)c(C)c1C(=O)OCC(=O)N(Cc1ccccc1)C(C)C	none
CCOC(=O)c1cnc(NCc2ccccc2OC)c2ccccc12	none
CC(=O)Nc1ccc(NC(=O)c2cnn(-c3ccccc3)c2C2CCN(C(=O)OC(C)(C)C)CC2)cc1	none
O=C(CSc1n[nH]c(-c2cccnc2)n1)Nc1ccccc1	none
Cc1noc(C(=O)Nc2c(C)nn(Cc3ccccc3)c2C)c1Cl	D1 antag -51
COc1ccc(CNC(=O)CN(C(=O)c2csnn2)c2ccc(F)cc2)cc1	none
CCOC(=O)N1CCc2c(sc(NCc3cccc(F)c3)c2C(=O)Nc2ccc(OC)cc2)C1	none
Cc1ccc(S(=O)(=O)c2nc(-c3ccccc3Cl)oc2NCCCN2CCOCC2)cc1	TRHR PAM 35
O=C(CC1C(=O)N(c2ccccc2)C(=O)N1Cc1ccco1)Nc1ccccc1 (stereo not drawn)	D1 antag -44
COc1ccc(NC(=O)/C(C#N)=C\c2ccc(N3CCOCC3)o2)cc1	TRHR ag 75, D1 agonist 213
O=C(Nc1ccccc1)c1cccc(S(=O)(=O)Nc2cccc(F)c2)c1	D1 antag -40
Cc1cccc(Nc2nnc(-c3ccc(C)c(S(=O)(=O)N4CCN(C)CC4)c3)c3ccccc23)c1	D1 antag -44
COc1ccc(N2C(=O)NC(NS(=O)(=O)c3ccccc3)(C(F)(F)F)C2=O)cc1 (stereo not drawn)	none
O=C(Nc1cccc(Br)c1)c1ccc(OC2CSC2)cc1	D1 antag -36
Cc1cccn2c(Nc3ccccc3)c(-c3ccc(N4CCOCC4)cc3)nc12	D1 antag -45
Cc1cc2oc(=O)cc(CN3CCN(S(=O)(=O)c4cccs4)CC3)c2cc1C	D1 antag -44
CCc1nc(SCC#N)c(C#N)cc1C	D1 antag -34
CC(C)C1N(C(=O)CN2CCCC2)CCN1S(=O)(=O)c1ccccc1 (stereo not drawn)	D1 antag -45
COc1ccc(CNC(=O)Cn2nc(C)c3nn(-c4ccc(Cl)cc4)c(C)c3c2=O)cc1	none

Screening data (PubChem BioAssay)
